Measurements published in PubChem BioAssay (NCI).
The panel holds about 83,000 compounds, 20% with a hit somewhere; the sample as a whole holds those more often.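 Each cell line was grown in a 96-well plate and treated with one concentration of compound for 48 hours. Values below 10 were considered active.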 A number with no mark means an inactive call. The source made the active and inactive calls.

Test system: ACHN renal
Assay: NCI-60 one-dose screen, 48 h (100 = growth as untreated, 0 = no growth, -100 = all killed)
Settings: 10 µM unless noted

SMILES | growth
CC(=O)OC1/C=C\CC/C=C\C1 (stereo unspecified) | 96.3%
CCCCCCCCC1OC1CCCCCCCC(=O)O (stereo unspecified) | 103%
O=c1[nH]c(=S)[nH]c(O)c1/C=C1\C=Nc2ccccc21 | 82.5%
CCOC1=C(Cl)C(=O)C(OCC)=C(Cl)C1=O | 106%
Cc1ccc(C(=O)NN)cc1 | 115%
O=C1C(=O)c2ccccc2C(O)=C1CCCc1ccc(Oc2ccccc2)cc1 | 59.4%
CCN(CC)CCCC(C)Nc1c(C)cnc2cc(Cl)c(C)cc12 (stereo unspecified) | 94%
Oc1ccc([S+](c2ccc(O)cc2)c2ccc(O)cc2)cc1 | 106%
Cn1c2c(cc(S(=O)(=O)c3ccccc3)c1=O)CCc1c-2cnn1-c1ccc(Cl)cc1 | 6.4% (active)
CCCCCN1CCN(C(CC(=O)c2ccccc2)C(=O)c2ccccc2)CC1 (stereo unspecified) | 106%
S=C(N/N=C/c1cc(Cl)cc(Cl)c1)NC12CC3CC(CC(C3)C1)C2 | 4.44% (active)
CC(=O)c1ccc2c(c1)c1ccccc1n2C | 110%
CC1(C)NC(=S)NC1=O | 109%
O=C(NC1CCN(Cc2ccccc2)CC1)c1cc(-c2cccnc2)nc2ccc(Cl)cc12 | 81.2%
O=C(O)CS(=O)c1ccc(Cl)cc1 (stereo unspecified) | 95.2%
Cc1ccc(S(=O)(=O)NC(CCC(=O)Nc2ccccc2)C(=O)Nc2ccccc2)cc1 (stereo unspecified) | -50.7% (active)
COc1ccc(/C=C2\CCCC3=C2N=C2SC=NN2C3c2ccc(OC)c(OC)c2)cc1OC (stereo unspecified) | 37.4%
O=C1C(Br)=CC2C1C1C3CCC3C2(Br)C12OCCO2 (stereo unspecified) | 32.5%

SMILES | growth
Oc1ccc(Br)cc1/C=N/NC(=S)NC12CC3CC(CC(C3)C1)C2 | 2.67% (active)
Cc1ccc([C@@H]2C[C@H](O)Cc3ccccc3N2)s1 | 104%
CCCCCCC(C)N(CC(C)(C)O)C(=O)c1ccc([N+](=O)[O-])cc1 (stereo unspecified) | 107%
CC[n+]1c(C)ccc2cc(C)ccc21 | 106%
CCN(CC)CCCNc1c2ccc(Cl)cc2nc2ccc(OC)cc12 | 1.29% (active)
O=C(NCCNCCO)c1cc([N+](=O)[O-])cc([N+](=O)[O-])c1O | 107%
COC1=C(OC)C(=O)c2ccccc2C1=O | 92%
O=C(/C=C\c1ccc(NCc2ccc(C(=O)O)cc2)cc1)CCl | 93.3%
O=C(/C(Br)=C/c1ccccc1)c1ccccc1 | -71.3% (active)
Oc1ccc(CN(Cc2ccc(C(F)(F)F)cc2)Cc2ccc(O)c3ncccc23)c2cccnc12 | 9.38% (active)
CNc1ccc(Nc2ccc(S(=O)(=O)O)cc2)c2c1C(=O)c1ccccc1C2=O | 98.7%
CC(=O)Nc1ccc(C(=O)/C=C/c2ccc(N(C)C)cc2)cc1 | 103%
Cc1sc(NC(=O)c2ccc(C(C)(C)C)cc2)c(C(=O)O)c1C | 38.8%
CCCCN(CCC)CCCCCCCCCCN1CCCc2ccccc21 | 82.7%
COc1ccc(/C=C/C(=O)/C=C/c2cc3ccccc3[nH]c2=O)cc1 | 84.1%
CCCCCC(=C/c1ccccc1)/C=N/N=C(N)N | 1.62% (active)
CC([C@H]1CC=C2C3CCC4=C[C@@H](N(C)C)CC[C@]4(C)C3CC[C@@]21C)N(C)C (stereo partly specified) | 48.1%
C=CN(C)S(C)(=O)=O | 39.5%

Test system: CAKI-1 renal
Assay: as above
Settings: 10 µM unless noted

SMILES | growth
CC(=O)OC1/C=C\CC/C=C\C1 (stereo unspecified) | 99.2%
CCCCCCCCC1OC1CCCCCCCC(=O)O (stereo unspecified) | 100%
O=c1[nH]c(=S)[nH]c(O)c1/C=C1\C=Nc2ccccc21 | 27.3%
CCOC1=C(Cl)C(=O)C(OCC)=C(Cl)C1=O | 109%
O=C1C(=O)c2ccccc2C(O)=C1CCCc1ccc(Oc2ccccc2)cc1 | 43.3%
CCN(CC)CCCC(C)Nc1c(C)cnc2cc(Cl)c(C)cc12 (stereo unspecified) | 80.6%
Oc1ccc([S+](c2ccc(O)cc2)c2ccc(O)cc2)cc1 | 102%
CCCCCN1CCN(C(CC(=O)c2ccccc2)C(=O)c2ccccc2)CC1 (stereo unspecified) | 81.6%
S=C(N/N=C/c1cc(Cl)cc(Cl)c1)NC12CC3CC(CC(C3)C1)C2 | -1.81% (active)
CC(=O)c1ccc2c(c1)c1ccccc1n2C | 73.5%
CC1(C)NC(=S)NC1=O | 97.8%
O=C(NC1CCN(Cc2ccccc2)CC1)c1cc(-c2cccnc2)nc2ccc(Cl)cc12 | 82.6%
O=C(O)CS(=O)c1ccc(Cl)cc1 (stereo unspecified) | 115%
Cc1ccc(S(=O)(=O)NC(CCC(=O)Nc2ccccc2)C(=O)Nc2ccccc2)cc1 (stereo unspecified) | 12%
COc1ccc(/C=C2\CCCC3=C2N=C2SC=NN2C3c2ccc(OC)c(OC)c2)cc1OC (stereo unspecified) | 32.5%
O=C1C(Br)=CC2C1C1C3CCC3C2(Br)C12OCCO2 (stereo unspecified) | -19.3% (active)
Oc1ccc(Br)cc1/C=N/NC(=S)NC12CC3CC(CC(C3)C1)C2 | -35.3% (active)
Cc1ccc([C@@H]2C[C@H](O)Cc3ccccc3N2)s1 | 94.8%

SMILES | growth
CCCCCCC(C)N(CC(C)(C)O)C(=O)c1ccc([N+](=O)[O-])cc1 (stereo unspecified) | 108%
CC[n+]1c(C)ccc2cc(C)ccc21 | 113%
CCN(CC)CCCNc1c2ccc(Cl)cc2nc2ccc(OC)cc12 | 4.67% (active)
O=C(NCCNCCO)c1cc([N+](=O)[O-])cc([N+](=O)[O-])c1O | 100%
O=C(/C=C\c1ccc(NCc2ccc(C(=O)O)cc2)cc1)CCl | 105%
O=C(/C(Br)=C/c1ccccc1)c1ccccc1 | -28.4% (active)
CC1Cc2cc(F)ccc2-n2cccc21 (stereo unspecified) | 101%
Oc1ccc(CN(Cc2ccc(C(F)(F)F)cc2)Cc2ccc(O)c3ncccc23)c2cccnc12 | 5.6% (active)
CNc1ccc(Nc2ccc(S(=O)(=O)O)cc2)c2c1C(=O)c1ccccc1C2=O | 91.9%
CC(=O)Nc1ccc(C(=O)/C=C/c2ccc(N(C)C)cc2)cc1 | 97%
Cc1sc(NC(=O)c2ccc(C(C)(C)C)cc2)c(C(=O)O)c1C | 41.9%
O=C(CBr)OCc1ccc([N+](=O)[O-])o1 | 53.8%
CCCCN(CCC)CCCCCCCCCCN1CCCc2ccccc21 | 63.2%
C=C(C)[C@@H]1CC[C@]2(COC(=O)c3ccccc3C(=O)O)CC[C@]3(C)[C@H](CC[C@@H]4[C@@]5(C)CCCNC(C)(C)[C@@H]5CC[C@]43C)[C@@H]12 | 91.7%
COc1ccc(/C=C/C(=O)/C=C/c2cc3ccccc3[nH]c2=O)cc1 | 98.2%
CC([C@H]1CC=C2C3CCC4=C[C@@H](N(C)C)CC[C@]4(C)C3CC[C@@]21C)N(C)C (stereo partly specified) | -48.8% (active)
C=CN(C)S(C)(=O)=O | -7.94% (active)
